The values below come from PubChem BioAssay AID782 (Emory University Molecular Libraries Screening Center, 2007).

Hit rate of the full screen: of about 220,000 compounds, about 800 (0.36%) were called active.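 Rule for the calls: active = inhibition above about 30% (limit read from the data); inactive = the rest.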 For the sample, actives were picked, then their nearest neighbours and some compounds at random.

One may read the inhibition as the relative decrease from the control value, in per cent.

Sequence of Eukaryotic translation initiation factor 4E (Mus musculus) + Eukaryotic translation initiation factor 4 gamma 1 (Homo sapiens) (P63073 whole entry, looked up, the tested form may be a part): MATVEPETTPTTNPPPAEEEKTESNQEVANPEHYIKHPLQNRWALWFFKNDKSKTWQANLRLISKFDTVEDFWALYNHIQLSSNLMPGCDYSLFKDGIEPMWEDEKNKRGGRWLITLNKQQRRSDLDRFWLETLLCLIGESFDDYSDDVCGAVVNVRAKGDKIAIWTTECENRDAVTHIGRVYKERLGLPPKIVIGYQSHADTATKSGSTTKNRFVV
Sequence of Eukaryotic translation initiation factor 4E (Mus musculus) + Eukaryotic translation initiation factor 4 gamma 1 (Homo sapiens) (Q04637 whole entry, looked up, the tested form may be a part): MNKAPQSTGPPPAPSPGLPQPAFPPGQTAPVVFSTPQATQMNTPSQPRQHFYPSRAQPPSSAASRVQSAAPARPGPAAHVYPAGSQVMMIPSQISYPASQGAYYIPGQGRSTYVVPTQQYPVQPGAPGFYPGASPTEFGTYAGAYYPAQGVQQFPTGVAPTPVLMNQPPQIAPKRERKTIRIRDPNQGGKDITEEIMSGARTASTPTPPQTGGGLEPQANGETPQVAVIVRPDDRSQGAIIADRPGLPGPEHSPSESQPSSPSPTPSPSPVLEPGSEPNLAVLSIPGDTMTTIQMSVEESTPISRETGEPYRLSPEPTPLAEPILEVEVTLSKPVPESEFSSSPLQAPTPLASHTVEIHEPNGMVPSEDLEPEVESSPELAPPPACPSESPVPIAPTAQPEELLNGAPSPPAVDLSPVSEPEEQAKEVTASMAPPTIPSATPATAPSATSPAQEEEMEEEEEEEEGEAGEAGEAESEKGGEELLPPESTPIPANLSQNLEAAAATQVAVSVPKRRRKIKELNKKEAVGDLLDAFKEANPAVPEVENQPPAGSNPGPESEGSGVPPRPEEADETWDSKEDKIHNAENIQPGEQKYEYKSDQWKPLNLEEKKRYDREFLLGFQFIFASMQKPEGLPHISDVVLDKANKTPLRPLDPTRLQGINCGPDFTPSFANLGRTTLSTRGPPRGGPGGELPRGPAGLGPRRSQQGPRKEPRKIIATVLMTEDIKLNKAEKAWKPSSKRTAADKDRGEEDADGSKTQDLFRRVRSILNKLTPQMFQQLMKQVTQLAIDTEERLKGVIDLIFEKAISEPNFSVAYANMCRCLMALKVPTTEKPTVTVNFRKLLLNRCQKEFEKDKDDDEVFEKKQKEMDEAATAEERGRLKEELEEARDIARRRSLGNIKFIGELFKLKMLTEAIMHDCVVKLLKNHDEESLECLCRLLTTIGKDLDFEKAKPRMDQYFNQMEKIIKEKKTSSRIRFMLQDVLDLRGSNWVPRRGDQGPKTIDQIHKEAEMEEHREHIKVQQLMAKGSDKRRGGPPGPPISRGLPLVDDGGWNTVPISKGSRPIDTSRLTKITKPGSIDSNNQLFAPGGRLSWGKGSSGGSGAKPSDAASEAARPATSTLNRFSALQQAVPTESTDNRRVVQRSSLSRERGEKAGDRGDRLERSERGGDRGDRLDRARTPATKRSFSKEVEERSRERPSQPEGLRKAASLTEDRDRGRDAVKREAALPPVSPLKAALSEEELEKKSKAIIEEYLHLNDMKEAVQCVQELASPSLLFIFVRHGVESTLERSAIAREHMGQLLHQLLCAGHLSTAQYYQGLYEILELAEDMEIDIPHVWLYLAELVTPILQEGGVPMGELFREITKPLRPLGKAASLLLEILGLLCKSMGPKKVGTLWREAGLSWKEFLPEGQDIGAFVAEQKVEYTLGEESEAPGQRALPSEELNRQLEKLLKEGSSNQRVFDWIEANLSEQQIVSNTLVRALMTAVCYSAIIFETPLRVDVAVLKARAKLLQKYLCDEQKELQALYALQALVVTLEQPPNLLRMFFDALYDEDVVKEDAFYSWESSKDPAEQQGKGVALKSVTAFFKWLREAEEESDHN

This test concerns the target Eukaryotic translation initiation factor 4E (Mus musculus) + Eukaryotic translation initiation factor 4 gamma 1 (Homo sapiens) (UniProt P63073+Q04637). In words: blockers of eIF4G binding by eIF4E – biochemical, uHTS, TR-FRET, eIF4GI fragment, primary screen (AID 782).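 Note: 0% = full FRET control wells and 100% = background wells lacking eIF4GI fragment.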 The conditions noted are these: TR-FRET eIF4E-eIF4GI(517-606) binding, 2 h; at 21.7 µM; hits give high values. Background: TR-FRET usually uses a lanthanide donor and a delayed reading to cut background.
For `O=C(CSC(=S)N1CCOCC1)c1ccccc1`, the inhibition was 9.18% (inactive).
The value for `COc1ccc(NC(=S)NC2CCS(=O)(=O)C2)cc1` (configuration not stated) was 49.7% (active); that for `CC(C)(C)NC(=O)NC(=O)COC(=O)Cc1c(F)cccc1Cl` was 0.46% (inactive); that for `CCc1cccc(C)c1NC(=S)N(CCCN1CCN(C)CC1)Cc1cccs1` was -3.86% (inactive).
With `NC(N)=Nc1nc2ccc(Br)cc2c(=O)[nH]1`, the inhibition was -3.42% (inactive).
With `O=C(c1ccc(F)cc1)N1CCCC(c2nc(-c3cccs3)no2)C1` (configuration not stated) the figure was 3.08% (inactive); with `N#CCCCn1c(O)c(N=NC(=O)C(O)c2ccccc2)c2ccccc21` (configuration not stated), 1.55% (inactive).
With `Cc1ccc(-n2ccc(=O)c(C(=O)O)n2)cc1` the figure was 1.06% (inactive).
With `COC(=O)[C@@H]1C[C@@]2(O)[C@H](O)[C@H](O)[C@H](O)C[C@H]2N1Cc1ccc(C(C)(C)C)cc1` the figure was -5.29% (inactive); with `O=C1c2cccc(OCC(=O)N3N=C(c4cccs4)CC3c3ccc(F)cc3)c2CCN1Cc1ccccc1` (configuration not stated), 11.7% (inactive).
For `Nc1ccc2nc3c(=O)[nH]c(=S)[nH]c3nc2c1`, the inhibition is 55.7% (active).
With `O=[N+]([O-])c1cccc(-c2nnc3c4ccccc4c4ccccc4n23)c1` the figure was 13.6% (inactive); with `CCOc1ccccc1/C=N/NC(=O)CNC(=O)COc1ccccc1`, 0.46% (inactive).
The value for `CCCn1nc(NS(=O)(=O)c2ccccc2)c2cc3cc(C)ccc3nc21` was 0.92% (inactive); that for `CC1CCN(CC(=O)c2c[nH]c3ccccc23)CC1` was -20.8% (inactive); that for `O=c1[nH]nc(CSCc2ccccc2Cl)[nH]1` was 37.7% (active).
Regarding `Cc1c(Cl)cccc1NC(=O)CC1SC(=NCC2CCCO2)NC1=O` (configuration not stated), the inhibition was 1.68% (inactive).
With `O=S(=O)(NCCc1ccc(F)cc1)c1cccc2cccnc12`, the inhibition is 68.5% (active).
In the case of `O=C(Nc1ccc(Br)cc1)C1CCC(=O)N1Cc1ccccc1Cl` (configuration not stated), the inhibition is 7% (inactive).
With `CCOc1cc(C(=O)OCC(=O)Nc2cccc(C)c2)ccc1OCC(=O)N1CCOCC1` the figure was 0.63% (inactive).
The value for `COCCNC(=O)Nc1ccc2nc(-c3ccco3)c(-c3ccco3)nc2c1` was 53.1% (active).
Consider `O=C(CN1CCN(c2ccc(O)cc2)CC1)Nc1cc(S(=O)(=O)N2CCOCC2)ccc1Cl`, for which the inhibition is 18.9% (inactive).
With `COc1ccc(Cc2nnc(NC(=O)Cc3cccs3)s2)cc1` the figure was 30.8% (active); with `Cc1ccc(Nc2ccc(C(N)=O)cc2[N+](=O)[O-])cc1`, -0.72% (inactive).
With `CSc1nc(C)nc(C2CC2)c1C#N` the figure was -3.41% (inactive); with `C/C(Cn1nnc2ccccc21)=N\OC(=O)c1cc(F)c(F)cc1Cl`, -2.84% (inactive); with `COc1ccc([C@H]2[C@H](C(C)=O)N3N=Cc4ccccc4C3C23C(=O)OC(C)(C)OC3=O)cc1` (some centres not stated), 34.6% (active).
The value for `COC(=O)c1c(C)[nH]c(C)c1-c1ccc([N+](=O)[O-])cc1` was 5.04% (inactive); that for `COC(=O)c1cc2n(n1)CCCNC2=O` was 2.7% (inactive).
As to `COc1ccc(-c2ccc(OC(=O)NC3CCS(=O)(=O)C3)cc2)cc1` (configuration not stated), the inhibition is 2.9% (inactive).
With `COC(=O)c1cc2occc2n1Cc1nc(-c2ccccc2C)oc1C` the figure was 4.23% (inactive); with `N#C/C(C(=O)N1CCOCC1)=C1/SC(Cc2ccc(F)cc2)C(=O)N1c1ccccc1` (configuration not stated), 2.54% (inactive); with `COc1ccc(NC(=O)Nc2ccc3nc(C)c(C)nc3c2)cc1`, 3.88% (inactive).
With `CN(c1ccccc1)S(=O)(=O)c1ccc(Cl)c(C(=O)OCC(=O)N2CCOCC2)c1` the figure was -1.49% (inactive).
With `O=C(NNC(=S)NC(=O)c1cn(-c2ccccc2)nc1-c1ccccc1)c1ccncc1` the figure was 0.17% (inactive).
For the molecule `CC(=O)Nc1ccc(/C=N/Nc2ccc(C(=O)c3c(C)cc4ccccn34)cc2[N+](=O)[O-])cc1`, the inhibition is 63.9% (active).
As for `COc1ccc(OCC(O)CNCCNc2nccc(C(F)(F)F)n2)cc1` (configuration not stated), the inhibition was -1.2% (inactive).
On to `Cc1c(C(=O)N/N=C/c2ccccc2)[nH]c2c([N+](=O)[O-])cccc12`, for which the inhibition was 94.2% (active).
With `COC(=O)c1sc2[nH]c(=S)n(N)c(=O)c2c1C`, the inhibition is -5.75% (inactive).
With `CCOC(=O)c1cnc2[nH]c3ccccc3n2c1=O`, the inhibition was 13.5% (inactive).
With `Cc1cc(C(=O)NNC(=S)NC(C)c2ccccc2)cs1` (configuration not stated) the figure was -0.45% (inactive); with `CN(C(=O)Nc1ccc(Cl)cc1)n1cnc2ccccc2c1=O`, -1.03% (inactive).
For the molecule `CCN(Cc1ccccc1)C(=O)CN1C(=S)NC(C)(C)CC1C` (configuration not stated), the inhibition is -8.44% (inactive).
As to `CC(=O)c1c(Nc2ccccc2)sc(C(=O)c2ccccc2)c1C`, the inhibition is 0.53% (inactive).
Take `Cc1ccc(OCc2n[nH]c(=S)n2-c2ccc(C)cc2)cc1`: the inhibition was 0.42% (inactive).
Take `C=CCn1c(-c2ccccc2OCC)n[nH]c1=S`: the inhibition is -7.58% (inactive).
The value for `C=CCn1c(N)cc(=O)nc1SCC(=O)Nc1cccc2ccccc12` was 30.1% (active); that for `CCN1CCN(C(c2cccnc2)c2cc(Cl)c3cccnc3c2O)CC1` (configuration not stated) was 15.4% (inactive); that for `C/C(CC(=O)Nc1ccc(C)cc1C)=N\NC(=O)C(C)C` was -1.71% (inactive).
With `COC(=O)c1c(C)c(C)nc(N)c1C#N` the figure was -1.17% (inactive); with `COC(=O)c1cc(NC(=O)c2cc(C(C)(C)C)nn2Cc2cccc(C)c2)ccc1N1CCOCC1`, -1.37% (inactive).
On to `O=C(Cc1cccs1)Nc1nnc(C2CC2)s1`, for which the inhibition is -4.66% (inactive).
As for `CCOc1ccc(/C=N/NC(=O)CSc2ccccn2)cc1O`, the inhibition is -2.92% (inactive).
The value for `CCOc1cc(C(=S)N2CCOCC2)ccc1O` was 30.5% [fluorescence artefact?] (active); that for `Cc1ccc(C(=O)NC(=S)Nc2ccccc2C)cc1` was -1.48% (inactive); that for `CCOC(=O)N1CCC(=NNC(N)=O)CC1` was 2.99% (inactive).
With `CCOC(=O)c1c(N)sc2c1CCCC2=O` the figure was -0.22% (inactive); with `O=C(NNS(=O)(=O)c1ccccc1C(F)(F)F)c1cc2ncc(C(F)(F)F)cc2s1`, 9.76% (inactive).
In the case of `O=C(Cn1cnc2cc([N+](=O)[O-])ccc2c1=O)NC(=O)NCc1ccccc1`, the inhibition is 90.5% (active).
The value for `COc1cc2c(cc1OC)CC1(CCCCC1)N=C2` was -2.07% (inactive); that for `COc1ccc(-c2nn(-c3ccccc3)cc2/C=C\C(=O)N2CCOCC2)cc1[N+](=O)[O-]` was 1.3% (inactive).
Regarding `COc1ccc(N2CCN(C(=S)Nc3ccc(S(N)(=O)=O)cc3)CC2)cc1`, the inhibition was 2.56% (inactive).
With `Cc1ccc(C)c(SCc2nc3sc(C(=O)O)c(C)c3c(=O)[nH]2)c1` the figure was -9.58% (inactive).
Consider `Cn1c(S(=O)(=O)O)nc2ccccc21`, for which the inhibition was 3.14% (inactive).
The value for `Brc1ccc(-c2noc(-c3ccccc3)n2)o1` was 3.6% (inactive).
As to `Cc1ccc(NC(=O)Nc2cc(-c3ccccc3)nn2C)cc1Cl`, the inhibition was 1.28% (inactive).
As for `C=C1CCN([C@H](C(=O)NCc2cc(OC)c(OC)c(OC)c2)C(C)C)S(=O)(=O)c2ccccc21`, the inhibition is -2.58% (inactive).
With `CCCc1c(C(=O)Nc2ccc(F)cc2)cnn1-c1ccccc1`, the inhibition was 2.37% (inactive).
With `COc1cc(C(=S)N2CCOCC2)ccc1O`, the inhibition is -0.65% (inactive).
The value for `COCC(C)n1c(SCc2ccc(C(=O)OC)o2)nc2ccccc2c1=O` (configuration not stated) was 56% (active); that for `CC1CC1C(=O)OCC(=O)c1c(N)n(C)c(=O)n(C)c1=O` (configuration not stated) was 1.81% (inactive); that for `CC(NCc1nc2ccccc2n1C)C12CC3CC(CC(C3)C1)C2` (configuration not stated) was 3.84% (inactive).
The value for `O=C(N/N=C/c1ccc([N+](=O)[O-])o1)c1cccc(S(=O)(=O)N2CCOCC2)c1` was 0.27% (inactive); that for `N/C(=N\S(=O)(=O)c1cc(C(F)(F)F)cc(C(F)(F)F)c1)c1cccs1` was 0.14% (inactive).
With `O=C(COc1cccc2ccccc12)Nc1cc(S(=O)(=O)N2CCOCC2)ccc1N1CCOCC1` the figure was -0.21% (inactive); with `COc1ccc(C(=O)n2nc(-c3ccc(C)cc3)nc2N)cc1OC`, -7.73% (inactive); with `Cc1cccc2cc3c(N)c(C(=O)N4CCCc5ccccc54)sc3nc12`, -0.81% (inactive).
Take `O=C(Cc1c[nH]c2ccccc12)OCCOC(=O)Cc1c[nH]c2ccccc12`: the inhibition was 0.18% (inactive).
The value for `CCOC1CS(=O)(=O)CC1OCC` (configuration not stated) was -1.77% (inactive); that for `Cc1ccc(N(C(=O)c2ccc(CN3CCOCC3)o2)C(C(=O)NCCC(C)C)c2cccs2)c(C)c1` (configuration not stated) was 3.08% (inactive); that for `O=C(OCC(=O)c1c[nH]c2ccccc12)c1cccc(O)c1` was 49.4% (active).
On to `O=c1[nH]c2ccccc2n2c(-c3ccccc3)nnc12`, for which the inhibition was 52.5% [fluorescence artefact?] (active).
With `Cc1ccc(Nc2nc(N)nc(CSc3nnc(C)s3)n2)cc1` the figure was 3.78% (inactive).
As for `Cc1ccc(S(=O)(=O)N2CCN(S(=O)(=O)N3CCOCC3)CC2)cc1`, the inhibition is 0.52% (inactive).
In the case of `S=C(NCCc1ccccc1)N1CCn2cccc2C1c1ccncc1` (configuration not stated), the inhibition was -2.42% (inactive).
The value for `N/C(=N\S(=O)(=O)c1ccc(Cl)cc1)N1CCOCC1` was -0.17% (inactive); that for `Oc1c(Cl)cc(Cl)c(Cl)c1Cc1c(O)c(Cl)cc(Cl)c1Cl` was 46.2% (active).
The value for `COc1ccc(-n2c(C)cc(C(=O)CN3C(=O)NC4(CCc5ccccc54)C3=O)c2C)cc1` (configuration not stated) was -11% (inactive); that for `Oc1ccc(-c2nnc(Nc3ccccc3)c3ccccc23)cc1` was -1.27% (inactive); that for `CCCCNC(=O)N1CCN(S(C)(=O)=O)CC1` was 2.45% (inactive).
The value for `COC(=O)[C@@H]1C[C@@]2(O)[C@@H](O)[C@@H](O)[C@@H](O)C[C@H]2N1Cc1ccc(C)s1` was 96% (active); that for `CCCn1c(SCC(=O)Nc2cccc(C(=O)OCC)c2)nnc1-c1ccoc1C` was -5.54% (inactive).
